Screening data as filed in PubChem.
This is a sample that favours compounds with a hit; in the whole collection about 1.3% have one here.
TRPV1 agonist: human TRPV1 agonism | activation, % at 8.33 µM | TRPV1-expressing cells, Fluo-8 calcium influx, agonist mode | Q8NER1 | hit rate 0.19% among 320,000; in the data active means activation above about 80%; inconclusive means between about 30% and that limit; further: 0% is about no effect
Target sequence (Q8NER1 whole entry, looked up): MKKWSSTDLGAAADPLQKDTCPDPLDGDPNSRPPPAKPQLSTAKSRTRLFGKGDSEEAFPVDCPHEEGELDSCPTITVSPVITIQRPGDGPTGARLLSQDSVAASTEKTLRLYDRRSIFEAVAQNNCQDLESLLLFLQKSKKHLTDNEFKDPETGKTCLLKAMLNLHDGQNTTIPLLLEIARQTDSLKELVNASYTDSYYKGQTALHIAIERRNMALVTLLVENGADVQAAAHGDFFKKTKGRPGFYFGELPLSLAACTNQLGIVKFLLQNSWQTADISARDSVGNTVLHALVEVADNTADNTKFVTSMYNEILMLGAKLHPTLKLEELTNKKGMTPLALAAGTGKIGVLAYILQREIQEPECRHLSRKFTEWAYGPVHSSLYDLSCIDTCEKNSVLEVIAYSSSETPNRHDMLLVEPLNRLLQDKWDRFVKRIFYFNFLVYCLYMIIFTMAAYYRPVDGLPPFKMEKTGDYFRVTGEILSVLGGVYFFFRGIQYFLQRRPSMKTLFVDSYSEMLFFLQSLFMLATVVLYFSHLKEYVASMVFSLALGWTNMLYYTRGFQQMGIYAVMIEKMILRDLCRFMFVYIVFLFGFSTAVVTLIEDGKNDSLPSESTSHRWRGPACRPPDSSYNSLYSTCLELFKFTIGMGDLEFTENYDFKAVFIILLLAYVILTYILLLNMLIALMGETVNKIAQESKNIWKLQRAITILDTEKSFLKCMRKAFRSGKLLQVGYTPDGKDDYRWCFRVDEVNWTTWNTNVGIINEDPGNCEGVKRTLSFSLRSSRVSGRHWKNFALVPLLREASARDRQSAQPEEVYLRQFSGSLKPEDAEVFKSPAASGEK
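TRPV1-expressing cells were cultured overnight at 35.5C and loaded with Fluo-8 calcium dye for 40 to 90 min at room temperature. After a 10 s baseline, compound was added and calcium influx was read kinetically for 3 min (ex 480/em 520 nm).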
hERG WT inh: KCNH2 (human, wildtype) channel inhibition; U2OS, BacMam KCNH2, thallium flux FluxOr; active compounds read low; activity change, % at 1.84 µM; hit rate 0.37% among 340,000; AID 720551;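 active means maximum activity change below -70%; inconclusive means maximum activity change between -70% and -50%; inactive means maximum activity change above -50%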; further: on the % scale 0 is the no-effect control and ±100 the full control effect
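U2OS cells were transduced with wild-type KCNH2 virus (2.03 x 10^8 / mL) for 4 h at room temperature, then cultured overnight at 37 C. Thallium flux was read with FluxOr dye. Rate constants were normalized to DMSO controls.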
KCNH2 3.1 inh: inhibitors of human KCNH2 3.1 potassium channel isoform. U2OS KCNH2 3.1, thallium flux FluxOr; active compounds read low. activity change, % (tested at about 1.8 µM). hit rate 0.95% among 340,000. AID 720553;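 active means maximum activity change below -70%; inconclusive means maximum activity change from -70% to -50%; inactive means maximum activity change above -50%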;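 further: thallium influx rate constant from kinetic fluorescence after stimulation buffer; on the % scale 0 is the no-effect control and ±100 the full control effect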
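Channel expression came from 3.1 mutant virus (1.77 x 10^8 /mL) applied to suspended U2OS cells for 4 h. Flux was tracked with FluxOr dye plus Red40 quencher, and kinetic rate constants normalized to controls.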
TRPV1 potentiator: enhances activation of the human vanilloid receptor TRPV1; potentiation, % at 8.33 µM; hit rate 0.02% among 320,000; TRPV1-expressing cells, Fluo-8 calcium influx, capsaicin EC20 potentiation; AID 540277; in the data active means potentiation above about 80%; inconclusive means between about 30% and that limit; further: 0% is about no effect
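TRPV1-expressing cells were cultured overnight at 35.5C and loaded with Fluo-8 calcium dye for 40 to 90 min at room temperature. After a 10 s baseline, compound was added and calcium influx was read kinetically for 3 min (ex 480/em 520 nm).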
Starred values were filed as active, the others as inactive.

`Cc1cc2n(n1)C(c1cn(-c3ccccc3)nc1C)Nc1ccccc1-2` (stereo unspecified) gave TRPV1 agonist 1, hERG WT inh -125*, KCNH2 3.1 inh -136* and TRPV1 potentiator -17.
`COCCN(CC1CCCN(C2Cc3ccccc3C2)C1)C(=O)CCC(N)=O` (stereo unspecified) gave TRPV1 agonist 8, hERG WT inh -43, KCNH2 3.1 inh -127* and TRPV1 potentiator -8.
Screening CCn1nc(C(=O)OC(C(=O)c2c[nH]c3ccccc23)c2ccccc2)c2ccccc2c1=O (stereo unspecified) returned TRPV1 agonist 2, hERG WT inh -3, KCNH2 3.1 inh -76* and TRPV1 potentiator 15.
`O=C(NNC(=O)C1[C@H]2CCCC[C@@H]12)NC1CCCCC1` (stereo partly specified) gave TRPV1 agonist -5, KCNH2 3.1 inh -76* and TRPV1 potentiator inconclusive.
`Cc1onc(-c2c(Cl)cccc2Cl)c1C(=O)N1CCN(Cc2ccccc2)CC1` gave TRPV1 agonist 27, hERG WT inh -18, KCNH2 3.1 inh -3 and TRPV1 potentiator 15.
O=C(CCc1c[nH]c2ccccc12)OCC(=O)N1CCN(S(=O)(=O)c2ccccc2)CC1 was read as TRPV1 agonist -5, hERG WT inh -101*, KCNH2 3.1 inh -17 and TRPV1 potentiator inconclusive.
`CCOc1ccc(S(=O)(=O)NCC(=O)NC2CCCCC2)cc1` gave TRPV1 agonist 5, hERG WT inh 5, KCNH2 3.1 inh -12 and TRPV1 potentiator 1.
OC(COC(c1ccc(F)cc1)c1ccc(F)cc1)CN1CCc2ccccc2C1 (stereo unspecified) was read as TRPV1 agonist 1, hERG WT inh -29, KCNH2 3.1 inh -110* and TRPV1 potentiator -9.
For COc1cc(NCCCn2cnc(C(=O)Nc3ccc(C)c(C)c3)n2)cc(OC)c1OC the results were hERG WT inh -2 and KCNH2 3.1 inh -11.
For COc1ccc(Nc2oc(-c3ccccc3)nc2C#N)cc1 the results were TRPV1 agonist 12, hERG WT inh -16, KCNH2 3.1 inh -6 and TRPV1 potentiator -5.
`O=c1cc(CN2CCN(Cc3ccccc3)CC2)c2ccc(O)cc2o1` gave TRPV1 agonist 0, hERG WT inh inconclusive, KCNH2 3.1 inh -85* and TRPV1 potentiator 8.
Screening CCOc1ccc2nc(NC(=O)CN3CCC(n4nnc5cc(F)ccc54)CC3)sc2c1 returned TRPV1 agonist 6, hERG WT inh -10, KCNH2 3.1 inh -89* and TRPV1 potentiator -15.
`CCOC(=O)N1CCN(CC(=O)Nc2ccc([N+](=O)[O-])cc2C(=O)Nc2ccccc2F)CC1` gave TRPV1 agonist 4, KCNH2 3.1 inh -7 and TRPV1 potentiator 0.
Screening CCCOCCOC(=O)C1=C(C)NC(=O)NC1c1cc(Cl)c(O)c(OC)c1 (stereo unspecified) returned TRPV1 agonist 3, hERG WT inh -6, KCNH2 3.1 inh -72* and TRPV1 potentiator -13.
CCOC(=O)Cn1c(COc2ccccc2OC)[n+](C)c2ccccc21 was read as hERG WT inh -6 and KCNH2 3.1 inh -6.
`CS(=O)(=O)Nc1ccc(C(=O)N2CC(=O)Nc3ccccc32)cc1` gave TRPV1 agonist 0, hERG WT inh -16, KCNH2 3.1 inh 5 and TRPV1 potentiator -3.
`O=C(CN1C2=NCCCN2c2ccccc21)c1cccc(Br)c1` gave TRPV1 agonist 0, hERG WT inh 7, KCNH2 3.1 inh inconclusive and TRPV1 potentiator 1.
Screening Cc1cccc(NC(=O)c2ccc(S(=O)(=O)C(F)F)cc2)c1C returned TRPV1 agonist 87*, hERG WT inh 0, KCNH2 3.1 inh 17 and TRPV1 potentiator 12.
Screening COc1ccc2c(n1)Sc1nc3ccccc3nc1N2 returned TRPV1 agonist 110*, hERG WT inh -13, KCNH2 3.1 inh -7 and TRPV1 potentiator 11.
`O=C(NCc1ccc(OC(F)(F)F)cc1)C1CC2Cn3c(nc4ccccc43)C2N1Cc1ccccc1` (stereo unspecified) gave TRPV1 agonist 2, hERG WT inh -76*, KCNH2 3.1 inh -98* and TRPV1 potentiator 18.
Cc1ccccc1-c1cccc([C@@H]2C[C@H]3[C@H](CON3C)CN2Cc2cc(Cl)cc(Cl)c2)c1 was read as hERG WT inh 2 and KCNH2 3.1 inh -29.
For Cn1nnnc1SCCCNCc1ccccc1OCc1ccccc1Cl the results were TRPV1 agonist 10 and TRPV1 potentiator 11.
For CCOc1ccccc1CN1CCCC(C(=O)c2ccc(OC)c(OC)c2)C1 (stereo unspecified) the results were TRPV1 agonist 1, hERG WT inh 13, KCNH2 3.1 inh 0 and TRPV1 potentiator inconclusive.
Screening CC1Cc2cc(/C(O)=C3/C(=O)C(=O)N(CCN4CCOCC4)C3c3ccc([N+](=O)[O-])cc3)ccc2O1 (stereo unspecified) returned TRPV1 agonist 2, hERG WT inh 6, KCNH2 3.1 inh 19 and TRPV1 potentiator 10.
`CC(=O)NC(c1cccc([N+](=O)[O-])c1)c1ccc2cccnc2c1O` (stereo unspecified) gave TRPV1 agonist -6, hERG WT inh 16, KCNH2 3.1 inh -1 and TRPV1 potentiator 1.
Screening O=[N+]([O-])c1cccc(OCCN2CCC(Cc3ccccc3)CC2)c1 returned TRPV1 agonist 3, hERG WT inh 5, KCNH2 3.1 inh -70* and TRPV1 potentiator -20.
For CCNS(=O)(=O)c1ccc(NC(=O)Cn2nc(C(F)(F)F)cc2C)cc1 the results were TRPV1 agonist -1, hERG WT inh -3, KCNH2 3.1 inh 5 and TRPV1 potentiator 28.
CCc1noc(C)c1C(=O)N1CCN(c2cccc(Cl)c2)CC1 was read as hERG WT inh 5 and KCNH2 3.1 inh 13.
Screening CC(C)CCN(C(=O)c1cn2ccccc2n1)c1c(N)n(Cc2ccccc2)c(=O)[nH]c1=O returned TRPV1 agonist 1, hERG WT inh -7, KCNH2 3.1 inh 13 and TRPV1 potentiator 17.
CCOC(=O)C1=C(C)N=C2c3ccccc3C(=O)C2C1c1ccc(Cl)cc1 (stereo unspecified) was read as TRPV1 agonist inconclusive, hERG WT inh -17, KCNH2 3.1 inh -105* and TRPV1 potentiator -4.
N#Cc1ccccc1OCC(=O)NCC(c1ccc(F)cc1)N1CCOCC1 (stereo unspecified) was read as TRPV1 agonist 4, hERG WT inh -9, KCNH2 3.1 inh 2 and TRPV1 potentiator -12.
COc1ccc(C(=O)NCc2ccco2)cc1S(=O)(=O)NC1CC1 was read as TRPV1 agonist -1, hERG WT inh 3, KCNH2 3.1 inh 18 and TRPV1 potentiator 20.
Screening C=CCOc1ccccc1CN1CCC(Cc2ccccc2)CC1 returned TRPV1 agonist 8, hERG WT inh 39, KCNH2 3.1 inh -87* and TRPV1 potentiator 13.
Screening COCCNC(=O)c1c[nH]c2ccc(S(=O)(=O)N3CCOCC3)cc2c1=O returned TRPV1 agonist -2, hERG WT inh -3, KCNH2 3.1 inh -5 and TRPV1 potentiator 12.
`CCN(CC)S(=O)(=O)c1cccc(C(=O)N[C@H](C(=O)O)C(C)C)c1` gave TRPV1 agonist 12, hERG WT inh -170*, KCNH2 3.1 inh -3 and TRPV1 potentiator -1.
Screening CCN(CC)S(=O)(=O)c1ccc(NC(=O)c2ccc(N(C)S(C)(=O)=O)cc2)cc1 returned TRPV1 agonist 25, hERG WT inh 2, KCNH2 3.1 inh -20 and TRPV1 potentiator -28.
Screening CNc1c(NC(=O)C2CCC(C)CC2)c(=O)oc2ccccc12 (stereo unspecified) returned TRPV1 agonist 6, hERG WT inh -13, KCNH2 3.1 inh 13 and TRPV1 potentiator 0.
